Data on 18 compounds can be found in PubChem BioAssay (EPA / NIEHS).

Activity calls are given as the source filed them. How the source made its calls: active means hit-call score of the fitted dose curve at least 0.9, where 1 is the maximum; inactive means score below 0.9.

The assay is described as follows: CEETOX_H295R_DOC: CeeTox H295R High-throughput Steroidogenesis Assay for DOC (AID 2283439). The following applies: actives raise or lower the signal. Here is the method:
CEETOX_H295R is a cell-based, multiplexed-readout assay that uses H295R, a human adrenal gland cell line, with measurements taken at 48 hours after chemical dosing in a 96-well plate.CEETOX_H295R_DOC is one of 23 assay component(s) measured or calculated from the CEETOX_H295R assay. It is designed to make measurements of hormone induction, a form of inducible reporter, as detected with absorbance signals by HPLC-MS-MS technology.Data from the assay component CEETOX_H295R_DOC was analyzed into 1 assay endpoint. This assay endpoint, CEETOX_H295R_DOC, was analyzed with bidirectional fitting relative to DMSO as the negative control and baseline of activity. Using a type of inducible reporter, gain or loss-of-signal activity using HPLC-MS-MS was used to understand synthesis of 11-Deoxycorticosterone in H295R cell line at 48hr of chemical exposure. To generalize the intended target to other relatable targets, this assay endpoint is annotated to the steroid hormone intended target family, where the subfamily is glucocorticoids.
Cell culture and media preparation procedures were conducted in accordance with OECD Test No. 456 guidelines, with minor modifications. H295R cells (ATCC CRL-2128) were expanded for 5 passages and frozen in batches in liquid nitrogen. Prior to the steroidogenesis assay, H295R cells were thawed and passed at least 4 times. The maximum passage was 10. Cells were maintained in a 1:1 mixture of DMEM/F12 supplemented with 5ml/L ITS+ Premix (BD Bioscience) and 12.5 ml/L Nu-Serum (BD Bioscience). After seeding cells into 96-well plates at 50-60% confluency, cells were allowed to adhere overnight. Prior to chemical testing, culture medium was replaced with 175 uL medium containing 10 uM forskolin to stimulate steroidogenesis for 48 hours. Following prestimulation, forskolin medium was replaced with medium containing test chemical solubilized in DMSO (ensuring a final concentration of 0.1% DMSO). Test chemicals were incubated for 48 hours, then the medium was removed and split into 2 vials containing approximately 75uL each, and stored at -80 C prior to hormone analysis. For steroid quantification, media samples were shipped to OpAns, LLC (Durham, NC) on dry ice, and samples were thawed to room temperature prior to liquid-liquid extraction. Steroid hormones were extracted from media samples using methyl tertbutyl ether (MTBE). An extra derivatization with dansyl chloride was included for estrogen (estrone and estradiol) detection only. Steroid hormones were separated by HPLC, eluted using a reverse phase C18 gradient with electrospray positive ionization, followed by quantification by tandem mass spectrometry (MS/MS). Data were acquired on a MassHunter Workstation Acquisition version B03.01 (Agilent Technologies, Inc.) and processed using MassHunter Quantitative Analysis for QQQ. Accuracy was determined for each hormone analyte from 3 standards to determine upper and lower limits of quantification (ULOQ and LLOQ, respectively) using a 7-point standard curve. Precision and accuracy of the extraction and quantification methods were calculated as the percent relative standard deviation (%RSD) of the spiked standards and percent spiked standard recovered, respectively. […] Test medium was removed following chemical exposure, and cell viability was evaluated in the same wells by MTT. MTT procedures were as follows: after removal of test medium, 500 uL of 0.5 mg/ml of 3-[4,5-dimethylthiazol-2-y]2,5-diphenyltetrazoliumbromide solution was added to the cells. Following a 4-hour incubation at 37 C and 5% CO2 to allow formazan-crystal formation, the MTT solution was removed and blue formazan salt crystals were solubilized using 500uL anhydrous isopropanol with shaking for 20 minutes. Absorbance was read at 570 and 650nm using a Packard Fusion microplate reader. Background correction of absorbance units was used to determine percent change relative to controls. […]
As to `CCCCc1nc2cccnc2n1Cc1ccc(-c2ccccc2-c2nnn[nH]2)cc1`, the AC50 – broadly, the concentration giving half of the maximal activity seen – was 10.1 µM (active).
Turning to `CC(=O)[C@@]1(O)CC[C@H]2[C@@H]3CCC4=CC(=O)CC[C@]4(C)[C@H]3CC[C@@]21C`, the AC50 was 14.9 µM (active).
With `CC(C)(O)c1ccc(CNC(=O)c2cccnc2Oc2ccc(F)cc2)cc1`, the compound was called inactive.
`Cc1cc(Cc2ccc(N)c(C)c2)ccc1N`: the AC50 was 13.2 µM (active).
Regarding `CCCCCCCCCC[N+](C)(C)[O-]`, the compound was classed as inactive.
Regarding `O=C(O)CN(CC(=O)O)CC(=O)O`, the call was inactive.
As to `S=c1[nH]c2ccccc2s1`, the compound was called inactive.
For `O=C(Oc1ccccc1)c1cccc(C(=O)Oc2ccccc2)c1`, the call was inactive.
Regarding `Oc1ccc(O)cc1`, the AC50 is 2.16 µM (active).
As to `Nc1nc(Cl)nc2c1ncn2[C@H]1C[C@H](O)[C@@H](CO)O1`, the AC50 is 0.201 µM (active).
In the case of `Oc1ccccc1O`, the call was inactive.
With `COc1ccc(C(=O)Nc2nc3ccccc3c(NCc3ccccc3)c2C#N)cc1`, the AC50 was 3.01 µM (active).
With `CN(C)C(=O)NC1(c2ccccc2)CCN(CCC[C@]2(c3ccc(Cl)c(Cl)c3)CCCN(C(=O)c3ccccc3)C2)CC1`, the outcome was inactive.
As for `O=C1NC(=O)C(c2ccccc2)(c2ccccc2)N1`, the compound was called inactive.
Regarding `CCN(CC)CCOc1ccc(C(=C(Cl)c2ccccc2)c2ccccc2)cc1`, the AC50 is 0.0456 µM (active).
On to `CC1=C(C)S(=O)(=O)CCS1(=O)=O`, for which the call was inactive.
`CC(COCC(C)OC(=O)c1ccccc1)OC(=O)c1ccccc1` (stereo not drawn): the call was inactive.
For the compound `O=C1c2c(O)cccc2Cc2cccc(O)c21`, the call was inactive.
